Data as given in PubChem BioAssay (Tox21).
“And” between values parts separate entries of the source, which are not always exact repeats. Identical values can stand only once. Results filed as inconclusive are left out. The source made the active and inactive calls. Unless noted, calls follow the shape of the dose curve; as a rule, active = well fitted curve in the direction sought with a large enough effect in the repeat runs; inconclusive = weak or mixed curves; inactive = no such curve, though single readings can be large; an effect the other way counts as inactive or inconclusive.

Experiments:
[1] = A CellTox Green Cytotoxicity Assay to monitor cytotoxicity in HEK293 cells - 0 hour (AID 1224869); also: nearly all actives have a fitted effect of over 50% in size; also: potency is read from the fitted curve at half-maximal effect
Outline: (§1)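 Dead-cell fluorescence measured kinetically: asymmetric cyanine dye, HEK293, 600 cells/well, 5 h settle, 23 nL cpd/DMSO, 37 C, reads 0–40 h every 8 h.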

[2] = A CellTox Green Cytotoxicity Assay to monitor cytotoxicity in HEK293 cells - 40 hour (AID 1224871); also: nearly all actives have a fitted effect of over 45% in size; also: potency is read from the fitted curve at half-maximal effect
Outline: as §1

[3] = qHTS RealTime-Glo MT Cell Viability Assay in HEK293 cells - 0 hour (AID 1224880); also: top concentration of the series differs between compounds; nearly all actives have a fitted effect of over 45% in size
Outline: (§2)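 600 HEK293 cells per well, dispensed already mixed with RealTime-Glo MT reagents. Compound dosing came 5 h later. The same wells were read for luminescence at 0, 8, 16, 24, 32 and 40 h of exposure at 37 C.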

[4] = A CellTox Green Cytotoxicity Assay to monitor cytotoxicity in HEK293 cells - 32 hour (AID 1224881); also: nearly all actives have a fitted effect of over 40% in size; also: potency is read from the fitted curve at half-maximal effect
Outline: as §1

[5] = qHTS RealTime-Glo MT Cell Viability Assay in HepG2 cells - 24 hour (AID 1224867); also: nearly all actives have a fitted effect of over 50% in size; also: potency is read from the fitted curve at half-maximal effect
Outline: (§3)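 Tox21 10K library screened in qHTS format on HepG2 cells carrying RealTime-Glo reagents. Compounds were added after a 5 h preincubation, and the luminescent signal from continuous culture was measured repeatedly during 40 h treatment.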

[6] = qHTS RealTime-Glo MT Cell Viability Assay in HEK293 cells - 32 hour (AID 1224868); also: nearly all actives have a fitted effect of over 50% in size; also: potency is read from the fitted curve at half-maximal effect; as to activity change, negative = cytotoxic: top concentration of the series differs between compounds
Outline: (§4)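 Luminescence generated by NanoLuc from substrate produced by living HEK293 cells served as the viability signal. Each value reflects the reading at its stated time point during continuous 40 h compound exposure at 37 C.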

[7] = qHTS RealTime-Glo MT Cell Viability Assay in HepG2 cells - 40 hour (AID 1224870); also: nearly all actives have a fitted effect of over 50% in size; also: potency is read from the fitted curve at half-maximal effect
Outline: (§5)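 Real-time viability: cells seeded at 600 per well together with NanoLuc and cell-permeant prosubstrate, compounds added after 5 h incubation. Luminescence tracked at 0, 8, 16, 24, 32 and 40 h of exposure.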

[8] = qHTS RealTime-Glo MT Cell Viability Assay in HEK293 cells - 16 hour (AID 1224872); also: nearly all actives have a fitted effect of over 50% in size; also: potency is read from the fitted curve at half-maximal effect; as to activity change, negative = cytotoxicity: top concentration of the series differs between compounds
Outline: as §4

[9] = qHTS RealTime-Glo MT Cell Viability Assay in HEK293 cells - 40 hour (AID 1224874); details: RealTime-Glo luminescence; max response: stronger effect = lower value; also: nearly all actives have a fitted effect of over 50% in size; also: potency is read from the fitted curve at half-maximal effect
Outline: as §2

[10] = A CellTox Green Cytotoxicity Assay to monitor cytotoxicity in HEK293 cells - 24 hour (AID 1224875); also: nearly all actives have a fitted effect of over 45% in size; also: potency is read from the fitted curve at half-maximal effect
Outline: as §1

[11] = A CellTox Green Cytotoxicity Assay to monitor cytotoxicity in HepG2 cells - 16 hour (AID 1224876); also: nearly all actives have a fitted effect of over 45% in size; also: potency is read from the fitted curve at half-maximal effect
Outline: (§6)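 First, HepG2 cells (600/well) mixed with reagent were plated; second, after 5 h at 37 C they received compounds via pintool; third, fluorescence was measured at 0 h through 40 h at 8 h intervals.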

[12] = qHTS RealTime-Glo MT Cell Viability Assay in HepG2 cells - 32 hour (AID 1224877); also: nearly all actives have a fitted effect of over 55% in size; also: potency is read from the fitted curve at half-maximal effect
Outline: as §3

[13] = A CellTox Green Cytotoxicity Assay to monitor cytotoxicity in HepG2 cells - 24 hour (AID 1224878); also: nearly all actives have a fitted effect of over 45% in size; also: potency is read from the fitted curve at half-maximal effect
Outline: as §6

[14] = A CellTox Green Cytotoxicity Assay to monitor cytotoxicity in HepG2 cells - 40 hour (AID 1224879); also: nearly all actives have a fitted effect of over 40% in size; also: potency is read from the fitted curve at half-maximal effect
Outline: as §6

[15] = qHTS assay to identify small molecule antagonists of the estrogen related receptor (ERR) signaling pathway from Tox21 library (AID 1224848); also: nearly all actives have a fitted effect of over 50% in size; also: potency is read from the fitted curve at half-maximal effect
Outline: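 Luciferase luminescence (ONE-Glo, 30 min room temperature) was the read-out. Cells of the NTP-supplied ERR line, 2,000 per well, were given 6 h at 37 C before compound addition in DMSO and 18 h exposure at 37 C.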

[16] = qHTS assay to identify small molecule agonists of the estrogen related receptor (ERR) signaling pathway from Tox21 library (AID 1224849; calls by dose curve; also: nearly all actives have a fitted effect of over 15% in size); details: ERR reporter cell line, ONE-Glo luciferase, 18 h; at 92.4 µM (top of the series) unless noted
Outline: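 Quantitative HTS in agonist format: NTP ERR cell line, compounds transferred in DMSO after 6 h plating, 18 h incubation at 37 C, ONE-Glo luminescence endpoint.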

[17] = qHTS RealTime-Glo MT Cell Viability Assay in HepG2 cells - 8 hour (AID 1224873); also: nearly all actives have a fitted effect of over 55% in size
Outline: as §5

[18] = qHTS assay to identify small molecule agonists of H2AX - cell viability counter screen (AID 1224847; calls by dose curve;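 also: wild-type CHO-K1 cells; top concentration of the series differs between compounds; nearly all actives have a fitted effect of over 30% in size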)
Outline: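 For this counter screen, overnight-attached CHO-K1 cells received test compounds (15 concentrations, 0.76% DMSO final); 3 hr later at 37C, CellTiter-Glo reagent was added and luminescence recorded after 30 min at room temperature.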
% is scaled to controls: 0 for no effect and ±100 for the full control effect.

CC(O)C#CC(C)O (centres undefined)
active: Potency [2] 54.4 µM | Potency [4] 54.4 µM
inactive: Potency [1] | Potency [3]

CC=O
active: Potency [5] 51.3 µM | Potency [6] 0.575 µM | Potency [7] 32.3 µM | Potency [2] 51.3 µM | Potency [8] 4.57 µM | Potency [9] 0.324 µM | Potency [10] 57.5 µM | Potency [11] 57.5 µM | Potency [12] 45.7 µM | Potency [13] 45.7 µM | Potency [14] 25.7 µM | Potency [4] 51.3 µM
inactive: Potency [1] | Potency [3]

Clc1ccc(C(Cn2ccnc2)OCc2ccsc2Cl)c(Cl)c1 (centres undefined)
inactive: activity change, positive = activation [16] -53.5% [at 42.5 µM] | Potency [1] | Potency [10] | Potency [3]
active: Potency [15] 18.8 µM | Potency [6] 19 µM | Potency [8] 15.1 µM | Potency [9] 16.9 µM | Potency [13] 21.3 µM | Potency [14] 23.9 µM

Nc1ccc2cc3ccc(N)cc3nc2c1
active: Potency [6] 871 nM and 2.13 µM | Potency [1] 38.9 µM and 21.3 µM | Potency [7] 9.52 µM | Potency [2] 43.6 µM and 21.3 µM | Potency [8] 6.16 µM and 9.52 µM | Potency [9] 436 nM and 2.13 µM | Potency [10] 43.6 µM and 21.3 µM | Potency [11] 49 µM and 21.3 µM | Potency [13] 49 µM and 23.9 µM | Potency [14] 49 µM and 21.3 µM
inactive: Potency [17] | Potency [3]

Cc1cc2c(C(C)C)c(O)c(O)c(C=O)c2c(O)c1-c1c(C)cc2c(C(C)C)c(O)c(O)c(C=O)c2c1O
inactive: activity change, positive = activation [16] -47.3% [at 42.5 µM] | Potency [1] | Potency [11] | Potency [3]
active: Potency [15] 7.5 µM | Potency [5] 21.3 µM | Potency [6] 12 µM | Potency [7] 26.8 µM | Potency [2] 19 µM | Potency [8] 19 µM | Potency [9] 8.49 µM | Potency [10] 19 µM | Potency [12] 21.3 µM | Potency [14] 26.8 µM | Potency [4] 21.3 µM

CNC(=O)c1cc(Oc2ccc(NC(=O)Nc3ccc(Cl)c(C(F)(F)F)c3)cc2)ccn1
inactive: activity change, positive = activation [16] -59.1% [at 42.5 µM] | Potency [1] | Potency [2] | Potency [10] | Potency [11] | Potency [13]
active: Potency [15] 8.41 µM | Potency [6] 3.01 µM | Potency [8] 3.01 µM | Potency [9] 3.01 µM

O=C(Oc1ccccc1)c1cccc(C(=O)Oc2ccccc2)c1
inactive: Potency [5] | Potency [1] | Potency [7] | Potency [2] | Potency [8] | Potency [17] | Potency [12] | Potency [3]

CN(Cc1cc(Br)cc(Br)c1N)C1CCCCC1
active: Potency [11] 19 µM | Potency [13] 21.3 µM
inactive: Potency [15] | activity change, positive = activation [16] -11.1% [at 42.5 µM] | Potency [5] | Potency [1] | Potency [7] | Potency [17] | Potency [12] | Potency [3]

S=C(SSSSSSC(=S)N1CCCCC1)N1CCCCC1
active: Potency [2] 0.241 µM | Potency [8] 13.6 µM
inactive: activity change, negative = cytotoxicity [18] -11.5% [at 31.6 µM] | cytotoxicity [1] -0.227% [at 15.8 µM] | activity change, negative = cytotoxic [7] -10.6% [at 15.8 µM] | cytotoxicity increase [11] -6.85% [at 15.8 µM] | activity change, negative = cytotoxic [12] -24.5% [at 15.8 µM] | cytotoxicity [13] -0.0697% [at 15.8 µM] | activity change, negative = cytotoxicity [3] -11.8% [at 15.8 µM]

Cc1ccc(-n2[nH]c(C)c(N=Nc3cccc(-c4cccc(C(=O)O)c4)c3O)c2=O)cc1C
inactive: Potency [18] | Potency [1] | Potency [7] | Potency [2] | Potency [17] | Potency [10] | Potency [11] | Potency [13] | Potency [3] | Potency [4]
active: Potency [9] 21.3 µM

CC(=O)OC(OC(C)=O)c1ccc([N+](=O)[O-])o1
inactive: activity change, positive = activation [16] -81.4% | Potency [1] | Potency [3]
active: Potency [6] 44.4 µM | Potency [2] 49.8 µM | Potency [8] 44.4 µM | Potency [9] 44.4 µM | Potency [14] 49.8 µM

c1cc2c3c(c1)ccc1cccc(c13)C2
active: Potency [15] 70.1 µM | Potency [2] 50 µM | Potency [10] 56.1 µM | Potency [4] 50 µM
inactive: activity change, positive = activation [16] -42.3% | Potency [5] | Potency [1] | Potency [7] | Potency [8] | Potency [17] | max response [9] -20.7% | Potency [11] | Potency [12] | Potency [13] | Potency [14] | Potency [3]

CN(C)c1ccc(N=Nc2ccccc2C(=O)O)cc1
inactive: Potency [6] | Potency [1] | Potency [8] | Potency [10] | Potency [11] | Potency [13] | Potency [3]

Clc1ccccc1CN1CCc2sccc2C1
inactive: Potency [5] | Potency [1] | Potency [7] | Potency [2] | Potency [17] | max response [9] -22.8% | Potency [10] | Potency [11] | Potency [12] | Potency [13] | Potency [14] | Potency [3] | Potency [4]

C[n+]1c2cc(N)ccc2cc2ccc(N)cc21 (tested in a mixture with another compound)
active: Potency [6] 5.35 µM | Potency [1] 23.9 µM | Potency [2] 23.9 µM | Potency [8] 21.3 µM | Potency [9] 4.77 µM | Potency [10] 23.9 µM | Potency [11] 23.9 µM | Potency [13] 21.3 µM | Potency [4] 23.9 µM
inactive: Potency [3]

C[C@@]12C(=O)OC(=O)[C@]1(C)C1CCC2O1
inactive: Potency [1] | Potency [2] | Potency [10] | Potency [3]
active: Potency [5] 4.77 µM | Potency [6] 6.01 µM | Potency [7] 1.69 µM | Potency [8] 5.35 µM | Potency [9] 6.01 µM | Potency [11] 23.9 µM | Potency [12] 1.51 µM | Potency [13] 19 µM | Potency [14] 10.7 µM

O=C1c2c(O)ccc(O)c2C(=O)c2c(NCCNCCO)ccc(NCCNCCO)c21
active: Potency [15] 0.75 µM | Potency [5] 9.52 µM | Potency [6] 0.0239 µM | Potency [7] 7.56 µM | Potency [8] 0.848 µM | Potency [9] 0.019 µM | Potency [12] 8.49 µM
inactive: activity change, positive = activation [16] -59.3% [at 42.5 µM] | Potency [1] | Potency [2] | Potency [17] | Potency [10] | Potency [11] | Potency [13] | Potency [3] | Potency [4]

O=C(NO)c1ccccc1
active: Potency [15] 23.2 µM
inactive: activity change, positive = activation [16] -48.5% | Potency [5] | Potency [1] | Potency [7] | Potency [17] | Potency [12] | Potency [3]

CN1CCN(C2Cc3ccccc3Sc3ccc(Cl)cc32)CC1 (centres undefined)
inactive: activity change, positive = activation [16] -28.3% [at 42.5 µM] | Potency [1]
active: Potency [15] 26.6 µM | Potency [5] 23.9 µM | Potency [2] 21.3 µM | Potency [9] 23.9 µM | Potency [10] 21.3 µM | Potency [11] 26.8 µM | Potency [12] 23.9 µM | Potency [13] 23.9 µM | Potency [14] 23.9 µM | Potency [4] 21.3 µM

Brc1ccccc1-c1ccccc1
active: Potency [11] 41.3 µM | Potency [13] 46.3 µM | Potency [14] 1.84 µM | Potency [4] 20.7 µM
inactive: Potency [15] | Potency [5] | Potency [6] | Potency [1] | Potency [7] | Potency [17] | max response [9] -2.43% | Potency [12] | Potency [3]
